For assay [1], the target named is Death-associated protein kinase 1 (Homo sapiens) (UniProt P53355). The settings on record: at 10 µM.
Assay [2] deals with Death-associated protein kinase 2 (Homo sapiens) (UniProt Q9UIK4). The settings on record: at 1 µM.
Assay [3] shares this target. The settings on record: at 10 µM.
Assay [4] addresses T1, Serine/threonine-protein kinase DCLK2 (Homo sapiens) (UniProt Q8N568).
T1 sequence (whole entry): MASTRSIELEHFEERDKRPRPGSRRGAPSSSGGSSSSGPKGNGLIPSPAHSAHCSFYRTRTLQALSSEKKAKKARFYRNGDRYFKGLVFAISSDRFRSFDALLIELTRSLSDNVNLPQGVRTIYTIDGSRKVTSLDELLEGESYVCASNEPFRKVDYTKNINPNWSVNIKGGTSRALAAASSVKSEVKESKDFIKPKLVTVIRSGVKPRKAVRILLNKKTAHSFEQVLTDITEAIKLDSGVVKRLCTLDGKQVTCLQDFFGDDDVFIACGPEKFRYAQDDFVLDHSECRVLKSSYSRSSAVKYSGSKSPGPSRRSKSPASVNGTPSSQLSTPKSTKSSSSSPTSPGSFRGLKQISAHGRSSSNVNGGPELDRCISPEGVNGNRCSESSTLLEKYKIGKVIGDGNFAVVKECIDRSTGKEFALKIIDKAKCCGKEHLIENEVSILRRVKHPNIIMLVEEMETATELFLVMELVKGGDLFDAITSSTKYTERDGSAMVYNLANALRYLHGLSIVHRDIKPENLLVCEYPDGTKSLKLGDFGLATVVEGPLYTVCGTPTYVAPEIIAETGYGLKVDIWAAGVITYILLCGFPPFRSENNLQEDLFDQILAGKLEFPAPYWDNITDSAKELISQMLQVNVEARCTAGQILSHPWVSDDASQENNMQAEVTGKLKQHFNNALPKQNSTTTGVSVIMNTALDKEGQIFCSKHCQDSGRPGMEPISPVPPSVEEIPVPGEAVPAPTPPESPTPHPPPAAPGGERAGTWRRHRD
The settings on record: at 1 µM.

The target of assay [5] is T1, Serine/threonine-protein kinase DCLK2 (Homo sapiens). The conditions noted are these: at 10 µM.
The target of assay [6] is T2, Discoidin domain-containing receptor 2 (Homo sapiens) (UniProt Q16832).
T2 sequence (whole entry): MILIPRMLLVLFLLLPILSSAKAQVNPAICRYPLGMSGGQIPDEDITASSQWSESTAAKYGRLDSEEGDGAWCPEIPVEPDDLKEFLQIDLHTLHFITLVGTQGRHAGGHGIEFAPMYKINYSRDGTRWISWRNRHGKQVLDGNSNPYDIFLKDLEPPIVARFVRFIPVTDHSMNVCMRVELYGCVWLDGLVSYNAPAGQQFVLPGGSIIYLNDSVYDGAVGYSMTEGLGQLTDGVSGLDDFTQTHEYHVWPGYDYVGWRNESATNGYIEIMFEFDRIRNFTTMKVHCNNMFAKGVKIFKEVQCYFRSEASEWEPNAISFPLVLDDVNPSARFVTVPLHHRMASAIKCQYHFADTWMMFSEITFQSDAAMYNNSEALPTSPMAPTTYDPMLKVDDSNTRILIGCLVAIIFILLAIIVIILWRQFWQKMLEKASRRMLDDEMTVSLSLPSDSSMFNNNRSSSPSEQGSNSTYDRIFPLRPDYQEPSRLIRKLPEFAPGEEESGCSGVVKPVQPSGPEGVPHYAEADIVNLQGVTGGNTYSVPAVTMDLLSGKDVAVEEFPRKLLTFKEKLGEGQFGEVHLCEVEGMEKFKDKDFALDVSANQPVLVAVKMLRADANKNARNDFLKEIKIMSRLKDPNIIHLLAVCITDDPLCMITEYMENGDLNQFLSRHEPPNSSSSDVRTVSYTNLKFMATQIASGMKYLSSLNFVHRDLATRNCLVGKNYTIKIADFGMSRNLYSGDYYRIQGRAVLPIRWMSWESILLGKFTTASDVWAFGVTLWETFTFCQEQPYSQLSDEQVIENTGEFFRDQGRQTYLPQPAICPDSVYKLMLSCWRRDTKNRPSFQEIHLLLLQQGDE
The settings on record: at 1 µM.

Assay [7] concerns the target T2, Discoidin domain-containing receptor 2 (Homo sapiens). The conditions noted are these: at 10 µM.
The target of assay [8] is T3, Myotonin-protein kinase (Homo sapiens) (UniProt Q09013).
T3 sequence (whole entry): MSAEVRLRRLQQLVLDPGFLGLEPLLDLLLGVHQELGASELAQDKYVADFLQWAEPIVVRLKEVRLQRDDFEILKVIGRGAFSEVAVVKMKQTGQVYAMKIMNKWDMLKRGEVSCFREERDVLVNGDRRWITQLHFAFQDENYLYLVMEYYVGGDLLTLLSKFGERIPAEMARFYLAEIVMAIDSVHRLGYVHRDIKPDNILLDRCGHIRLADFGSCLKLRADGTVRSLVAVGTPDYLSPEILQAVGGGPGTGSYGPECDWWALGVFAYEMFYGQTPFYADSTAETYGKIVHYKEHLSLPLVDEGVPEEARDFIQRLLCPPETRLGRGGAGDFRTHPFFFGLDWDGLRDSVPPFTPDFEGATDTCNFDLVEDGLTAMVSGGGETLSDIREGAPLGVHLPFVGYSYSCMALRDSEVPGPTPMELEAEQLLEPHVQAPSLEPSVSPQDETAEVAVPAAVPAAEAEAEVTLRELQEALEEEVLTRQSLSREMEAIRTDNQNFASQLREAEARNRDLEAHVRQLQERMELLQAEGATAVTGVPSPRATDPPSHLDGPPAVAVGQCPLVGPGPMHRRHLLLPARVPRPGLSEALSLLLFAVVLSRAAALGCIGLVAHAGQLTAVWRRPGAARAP
The conditions noted are these: at 1 µM.

Assay [9] addresses T3, Myotonin-protein kinase (Homo sapiens). The settings on record: at 10 µM.
In assay [10] the target is T4, Serine/threonine-protein kinase 17A (Homo sapiens) (UniProt Q9UEE5).
T4 sequence (whole entry): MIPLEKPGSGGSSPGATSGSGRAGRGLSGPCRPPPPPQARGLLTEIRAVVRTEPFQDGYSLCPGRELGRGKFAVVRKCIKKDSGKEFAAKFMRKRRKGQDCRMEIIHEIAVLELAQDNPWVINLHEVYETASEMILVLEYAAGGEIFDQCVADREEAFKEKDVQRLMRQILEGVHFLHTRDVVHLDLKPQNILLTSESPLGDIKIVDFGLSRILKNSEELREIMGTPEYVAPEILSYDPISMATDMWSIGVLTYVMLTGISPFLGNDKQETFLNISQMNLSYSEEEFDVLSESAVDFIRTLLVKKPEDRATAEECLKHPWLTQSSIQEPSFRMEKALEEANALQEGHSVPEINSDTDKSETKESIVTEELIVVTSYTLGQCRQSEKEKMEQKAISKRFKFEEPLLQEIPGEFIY
The settings on record: at 1 µM.

Assay [11] has as its target T4, Serine/threonine-protein kinase 17A (Homo sapiens). The conditions noted are these: at 10 µM.
Assay [12] has as its target T5, Dual specificity tyrosine-phosphorylation-regulated kinase 2 (Homo sapiens) (UniProt Q92630).
T5 sequence (whole entry): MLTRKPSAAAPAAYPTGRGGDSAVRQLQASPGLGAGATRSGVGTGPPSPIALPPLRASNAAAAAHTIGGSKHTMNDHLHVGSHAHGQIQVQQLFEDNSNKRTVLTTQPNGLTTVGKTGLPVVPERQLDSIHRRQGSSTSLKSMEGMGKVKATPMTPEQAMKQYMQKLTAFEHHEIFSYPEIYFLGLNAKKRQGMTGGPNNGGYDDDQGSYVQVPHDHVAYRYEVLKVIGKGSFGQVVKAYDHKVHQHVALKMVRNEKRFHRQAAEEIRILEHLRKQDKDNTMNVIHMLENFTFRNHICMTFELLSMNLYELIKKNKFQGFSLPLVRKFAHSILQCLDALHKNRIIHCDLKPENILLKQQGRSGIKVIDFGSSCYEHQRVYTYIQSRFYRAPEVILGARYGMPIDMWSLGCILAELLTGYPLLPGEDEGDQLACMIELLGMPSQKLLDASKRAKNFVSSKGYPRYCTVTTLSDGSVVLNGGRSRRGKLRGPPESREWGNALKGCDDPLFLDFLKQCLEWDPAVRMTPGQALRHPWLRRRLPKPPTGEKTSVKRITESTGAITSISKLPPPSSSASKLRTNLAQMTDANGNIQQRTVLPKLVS
The settings on record: at 1 µM.

Assay [13] deals with T5, Dual specificity tyrosine-phosphorylation-regulated kinase 2 (Homo sapiens). The conditions noted are these: at 10 µM.
Assay [14] concerns the target Epidermal growth factor receptor (Homo sapiens) (UniProt P00533). The conditions noted are these: at 1 µM.
Assay [15] shares this target. The settings on record: at 10 µM.
Assay [16] concerns the target T6, Ephrin type-A receptor 1 (Homo sapiens) (UniProt P21709).
T6 sequence (whole entry): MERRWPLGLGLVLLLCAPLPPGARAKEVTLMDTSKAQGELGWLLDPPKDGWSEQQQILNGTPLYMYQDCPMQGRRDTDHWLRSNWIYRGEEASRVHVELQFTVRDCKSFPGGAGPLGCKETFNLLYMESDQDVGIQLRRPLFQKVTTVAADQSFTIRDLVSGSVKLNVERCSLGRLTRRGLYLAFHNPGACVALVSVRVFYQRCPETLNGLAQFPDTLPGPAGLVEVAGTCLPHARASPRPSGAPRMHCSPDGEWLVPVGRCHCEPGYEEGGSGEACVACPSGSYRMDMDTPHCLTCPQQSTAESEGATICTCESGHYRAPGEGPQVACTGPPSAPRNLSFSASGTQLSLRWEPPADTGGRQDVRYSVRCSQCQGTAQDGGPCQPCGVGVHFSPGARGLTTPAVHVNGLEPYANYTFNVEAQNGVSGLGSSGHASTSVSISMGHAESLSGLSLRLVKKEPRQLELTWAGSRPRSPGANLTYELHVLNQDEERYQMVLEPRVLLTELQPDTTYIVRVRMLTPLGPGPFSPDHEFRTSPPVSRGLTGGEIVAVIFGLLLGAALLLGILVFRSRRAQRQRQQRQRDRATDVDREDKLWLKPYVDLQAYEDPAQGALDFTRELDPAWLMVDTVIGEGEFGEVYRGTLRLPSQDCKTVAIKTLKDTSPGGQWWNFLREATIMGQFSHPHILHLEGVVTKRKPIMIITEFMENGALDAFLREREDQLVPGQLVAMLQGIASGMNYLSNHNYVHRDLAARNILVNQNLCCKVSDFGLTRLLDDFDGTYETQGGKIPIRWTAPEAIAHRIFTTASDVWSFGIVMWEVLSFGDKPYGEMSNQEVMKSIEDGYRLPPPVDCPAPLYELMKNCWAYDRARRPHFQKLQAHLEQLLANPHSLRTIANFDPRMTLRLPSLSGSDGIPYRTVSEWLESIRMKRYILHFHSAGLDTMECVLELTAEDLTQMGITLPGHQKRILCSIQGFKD
The conditions noted are these: at 1 µM.

In assay [17] the target is T6, Ephrin type-A receptor 1 (Homo sapiens). The conditions noted are these: at 10 µM.
The target in assay [18] is Ephrin type-A receptor 2 (Homo sapiens) (UniProt P29317). The conditions noted are these: at 1 µM.
The target is the same in assay [19]. The settings on record: at 10 µM.
Assay [20] deals with T7, Ephrin type-A receptor 3 (Homo sapiens) (UniProt P29320).
T7 sequence (whole entry): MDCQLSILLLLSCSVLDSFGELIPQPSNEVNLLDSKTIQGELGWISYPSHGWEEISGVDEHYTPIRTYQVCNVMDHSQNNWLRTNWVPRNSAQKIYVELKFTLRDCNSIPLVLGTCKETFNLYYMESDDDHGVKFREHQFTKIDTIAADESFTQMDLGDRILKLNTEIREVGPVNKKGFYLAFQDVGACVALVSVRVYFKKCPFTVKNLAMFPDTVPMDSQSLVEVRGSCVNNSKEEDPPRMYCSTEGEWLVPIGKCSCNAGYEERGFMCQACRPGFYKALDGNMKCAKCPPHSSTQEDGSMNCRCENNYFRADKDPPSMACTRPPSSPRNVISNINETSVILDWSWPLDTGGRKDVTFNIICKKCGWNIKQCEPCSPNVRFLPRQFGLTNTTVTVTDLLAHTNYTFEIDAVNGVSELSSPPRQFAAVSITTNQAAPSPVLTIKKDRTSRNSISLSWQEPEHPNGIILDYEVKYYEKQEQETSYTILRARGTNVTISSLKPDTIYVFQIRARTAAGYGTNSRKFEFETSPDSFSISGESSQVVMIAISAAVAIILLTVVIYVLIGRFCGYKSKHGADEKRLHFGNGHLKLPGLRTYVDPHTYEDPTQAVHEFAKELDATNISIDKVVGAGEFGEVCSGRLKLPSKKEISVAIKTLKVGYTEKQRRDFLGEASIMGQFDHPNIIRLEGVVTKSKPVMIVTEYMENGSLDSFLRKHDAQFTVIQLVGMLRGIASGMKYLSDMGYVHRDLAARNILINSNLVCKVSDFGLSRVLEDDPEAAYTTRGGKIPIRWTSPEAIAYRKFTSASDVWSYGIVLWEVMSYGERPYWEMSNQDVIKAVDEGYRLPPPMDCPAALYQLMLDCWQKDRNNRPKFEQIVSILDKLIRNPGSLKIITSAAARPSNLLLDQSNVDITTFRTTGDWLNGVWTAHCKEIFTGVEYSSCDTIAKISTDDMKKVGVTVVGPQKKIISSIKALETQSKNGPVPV
The conditions noted are these: at 1 µM.

As a reminder, the residual activity is the signal under treatment as a percentage of the control signal.

Sequence of Death-associated protein kinase 2 (Homo sapiens) (Q9UIK4 whole entry, looked up): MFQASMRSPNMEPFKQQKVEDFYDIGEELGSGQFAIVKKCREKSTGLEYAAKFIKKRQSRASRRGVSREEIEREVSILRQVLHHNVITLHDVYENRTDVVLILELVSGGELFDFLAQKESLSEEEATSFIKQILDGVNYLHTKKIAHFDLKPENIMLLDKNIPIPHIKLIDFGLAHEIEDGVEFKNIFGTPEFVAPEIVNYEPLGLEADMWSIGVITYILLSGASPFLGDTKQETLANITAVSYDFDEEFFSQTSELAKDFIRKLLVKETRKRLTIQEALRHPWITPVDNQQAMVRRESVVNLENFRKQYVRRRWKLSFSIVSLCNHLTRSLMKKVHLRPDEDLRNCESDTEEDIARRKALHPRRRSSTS
Sequence of Ephrin type-A receptor 2 (Homo sapiens) (P29317 whole entry): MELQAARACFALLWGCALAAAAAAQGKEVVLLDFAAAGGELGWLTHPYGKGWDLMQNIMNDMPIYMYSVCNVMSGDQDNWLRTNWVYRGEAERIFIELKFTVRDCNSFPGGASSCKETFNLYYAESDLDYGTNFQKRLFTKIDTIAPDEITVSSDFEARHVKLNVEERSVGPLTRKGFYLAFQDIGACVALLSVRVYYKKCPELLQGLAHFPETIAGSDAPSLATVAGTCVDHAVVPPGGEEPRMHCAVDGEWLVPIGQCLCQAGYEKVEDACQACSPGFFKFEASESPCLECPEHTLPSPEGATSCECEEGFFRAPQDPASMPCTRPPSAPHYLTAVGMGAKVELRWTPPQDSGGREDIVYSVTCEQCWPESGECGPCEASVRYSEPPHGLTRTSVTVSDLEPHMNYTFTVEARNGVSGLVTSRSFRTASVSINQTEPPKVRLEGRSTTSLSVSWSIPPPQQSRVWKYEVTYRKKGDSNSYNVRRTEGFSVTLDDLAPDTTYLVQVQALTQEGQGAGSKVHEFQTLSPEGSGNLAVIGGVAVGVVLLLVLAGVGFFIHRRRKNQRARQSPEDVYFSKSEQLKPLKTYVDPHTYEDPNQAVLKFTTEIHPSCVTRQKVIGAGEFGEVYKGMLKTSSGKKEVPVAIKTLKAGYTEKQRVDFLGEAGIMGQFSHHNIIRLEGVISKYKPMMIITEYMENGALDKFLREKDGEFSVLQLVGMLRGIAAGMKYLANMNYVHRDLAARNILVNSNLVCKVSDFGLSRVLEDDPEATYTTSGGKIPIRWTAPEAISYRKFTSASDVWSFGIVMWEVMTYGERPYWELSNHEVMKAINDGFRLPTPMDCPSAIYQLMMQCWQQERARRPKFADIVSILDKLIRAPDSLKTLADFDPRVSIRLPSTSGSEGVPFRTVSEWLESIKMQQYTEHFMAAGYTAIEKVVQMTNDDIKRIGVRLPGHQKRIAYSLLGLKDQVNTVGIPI
Sequence of Epidermal growth factor receptor (Homo sapiens) (P00533 whole entry): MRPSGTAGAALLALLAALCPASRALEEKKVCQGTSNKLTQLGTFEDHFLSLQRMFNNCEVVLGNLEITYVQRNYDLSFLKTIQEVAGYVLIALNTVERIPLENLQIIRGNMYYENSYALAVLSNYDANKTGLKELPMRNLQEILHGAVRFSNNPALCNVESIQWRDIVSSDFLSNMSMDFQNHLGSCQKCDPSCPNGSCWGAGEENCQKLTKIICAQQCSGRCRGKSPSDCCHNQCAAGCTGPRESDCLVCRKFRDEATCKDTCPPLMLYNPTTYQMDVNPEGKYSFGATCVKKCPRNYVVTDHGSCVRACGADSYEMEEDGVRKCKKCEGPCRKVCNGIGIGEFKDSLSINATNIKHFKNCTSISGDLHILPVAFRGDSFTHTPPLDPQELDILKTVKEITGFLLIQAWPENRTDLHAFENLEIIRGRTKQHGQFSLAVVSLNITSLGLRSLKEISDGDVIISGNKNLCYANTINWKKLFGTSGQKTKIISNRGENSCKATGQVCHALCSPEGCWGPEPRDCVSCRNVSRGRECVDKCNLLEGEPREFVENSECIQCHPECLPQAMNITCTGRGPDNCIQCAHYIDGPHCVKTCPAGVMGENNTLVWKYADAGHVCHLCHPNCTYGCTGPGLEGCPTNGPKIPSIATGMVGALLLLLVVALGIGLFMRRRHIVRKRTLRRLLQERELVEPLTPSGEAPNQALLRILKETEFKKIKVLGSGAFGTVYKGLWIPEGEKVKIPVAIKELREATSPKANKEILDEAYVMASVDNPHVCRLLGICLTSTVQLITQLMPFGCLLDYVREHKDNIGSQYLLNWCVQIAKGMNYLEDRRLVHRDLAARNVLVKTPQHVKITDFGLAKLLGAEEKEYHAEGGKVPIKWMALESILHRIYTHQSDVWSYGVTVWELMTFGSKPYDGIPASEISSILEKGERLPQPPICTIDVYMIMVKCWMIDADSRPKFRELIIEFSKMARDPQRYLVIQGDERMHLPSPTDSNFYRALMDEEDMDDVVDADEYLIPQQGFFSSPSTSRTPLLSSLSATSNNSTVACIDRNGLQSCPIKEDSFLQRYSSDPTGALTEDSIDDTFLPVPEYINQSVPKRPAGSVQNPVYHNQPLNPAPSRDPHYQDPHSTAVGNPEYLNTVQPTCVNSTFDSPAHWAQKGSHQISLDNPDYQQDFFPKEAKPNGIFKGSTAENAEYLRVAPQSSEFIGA
Sequence of Death-associated protein kinase 1 (Homo sapiens) (P53355 whole entry, looked up): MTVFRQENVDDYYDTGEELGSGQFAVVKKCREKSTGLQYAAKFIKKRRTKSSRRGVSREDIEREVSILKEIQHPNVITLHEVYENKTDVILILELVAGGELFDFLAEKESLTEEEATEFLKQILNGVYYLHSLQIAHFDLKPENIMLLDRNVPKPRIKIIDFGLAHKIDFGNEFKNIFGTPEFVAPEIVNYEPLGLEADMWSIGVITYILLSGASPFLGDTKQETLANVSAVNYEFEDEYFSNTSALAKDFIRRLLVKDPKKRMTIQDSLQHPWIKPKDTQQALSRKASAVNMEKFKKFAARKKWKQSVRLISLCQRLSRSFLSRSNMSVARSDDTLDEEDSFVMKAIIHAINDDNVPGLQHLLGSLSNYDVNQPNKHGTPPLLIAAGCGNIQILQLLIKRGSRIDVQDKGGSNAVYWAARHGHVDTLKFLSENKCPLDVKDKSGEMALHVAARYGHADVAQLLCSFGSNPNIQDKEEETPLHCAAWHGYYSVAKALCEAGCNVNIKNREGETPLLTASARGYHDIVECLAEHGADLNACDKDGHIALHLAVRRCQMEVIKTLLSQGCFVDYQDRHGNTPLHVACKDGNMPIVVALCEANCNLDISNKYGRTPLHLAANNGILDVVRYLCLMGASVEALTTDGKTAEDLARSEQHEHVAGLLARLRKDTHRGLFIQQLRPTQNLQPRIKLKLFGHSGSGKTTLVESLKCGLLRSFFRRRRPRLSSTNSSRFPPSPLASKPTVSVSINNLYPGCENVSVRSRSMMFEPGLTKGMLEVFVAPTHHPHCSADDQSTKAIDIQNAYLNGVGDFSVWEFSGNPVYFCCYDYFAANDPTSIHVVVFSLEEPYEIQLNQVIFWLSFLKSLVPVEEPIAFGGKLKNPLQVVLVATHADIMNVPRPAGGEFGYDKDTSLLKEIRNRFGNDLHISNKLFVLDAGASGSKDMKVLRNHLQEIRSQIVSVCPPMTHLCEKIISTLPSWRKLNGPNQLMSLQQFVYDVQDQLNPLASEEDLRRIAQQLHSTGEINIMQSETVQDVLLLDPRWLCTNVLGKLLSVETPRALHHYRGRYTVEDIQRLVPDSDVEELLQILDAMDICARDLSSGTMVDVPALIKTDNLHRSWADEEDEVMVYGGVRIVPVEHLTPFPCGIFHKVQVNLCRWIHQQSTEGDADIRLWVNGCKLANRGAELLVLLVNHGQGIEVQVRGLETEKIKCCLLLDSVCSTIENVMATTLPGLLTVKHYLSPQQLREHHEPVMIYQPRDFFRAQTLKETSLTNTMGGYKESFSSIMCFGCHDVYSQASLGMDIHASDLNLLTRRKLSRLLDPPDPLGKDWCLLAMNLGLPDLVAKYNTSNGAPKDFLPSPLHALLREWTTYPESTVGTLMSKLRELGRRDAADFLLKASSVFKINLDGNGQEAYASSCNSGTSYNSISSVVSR

As to `O=C(Nc1cccc(Nc2nccc(Nc3cccc(C(F)(F)F)c3)n2)c1)C1CC1`, the residual activity in [1] is 60%; in assay [2], 93%; in assay [3], 68%; in assay [4] it was 82%; in [5] it was 102%; in [6] it was 79%. The residual activity amounted to 30% in [7]; 72% in assay [8]; 125% in assay [9]; 73% in assay [10]; 10% in assay [11]; 95% in assay [12]. Further, the residual activity in assay [13] worked out at 96%; in [14] it was 61%; in assay [15], 19%; in assay [16], 22%; in [17], 22%; in assay [18], 79%. Besides, the residual activity in assay [19] is 19%; in [20] it was 95%.

As to `C[C@@H](N)[C@H]1CC[C@H](C(=O)Nc2ccncc2)CC1`, the residual activity amounted to 104% in assay [1]; 88% in assay [2]; 85% in [3]; 110% in assay [4]; 87% in assay [5]; 108% in assay [6]. Also, the residual activity worked out at 105% in assay [7]; 95% in assay [8]; 95% in assay [9]; 70% in [10]; 67% in assay [11]; 101% in [12]. Besides, the residual activity in assay [13] came to 91%; in assay [16] it was 101%; in assay [17] it was 96%; in assay [18], 96%; in assay [19] it was 98%; in [20], 103%.

The values above are taken from ChEMBL document CHEMBL2218924, “A broad activity screen in support of a chemogenomic map for kinase signalling research and drug discovery” (Biochem J, 2013).
